According to ChEMBL document CHEMBL3988442, “University of Dundee, Small-Polar-MMV Screening Library” (2021):

Target: AMP-activated protein kinase, AMPK (Homo sapiens) (UniProt P54646+O43741+P54619+Q9UGJ0+Q9Y478+Q13131+Q9UGI9)
Test: AMP-dependent Kinase enzyme assay. An in vitro enzyme assay that detects ADP turnover that is directly proportional to AMPK activity. This uses naive AMPK that is activated during the assay with MK-8722
Format: functional
Design: scale not given: direction of the effect not stated beside the values
Settings: 30 µM

Row | Compound | Percent Effect
1 | O=C(CN1CC(c2ccccc2)CC1=O)N1CCC(c2ncc[nH]2)CC1 (centres undefined) | 2.5%
2 | Cc1cc(C(=O)N2C[C@@H](CN(C)CCN(C)C)[C@@H](CO)C2)nc(C)n1 | -14.8%
3 | Cc1cnn(C2CN(Cc3nc4cc(Cl)ccc4n3C)C2)c1 | -6.13%
4 | O=C(c1cncc(NCC2COc3ccccc3C2)n1)N1CCOCC1 (centres undefined) | 7.56%
5 | COc1ccc(S(=O)(=O)Nc2cccnc2-n2cncn2)cc1C | -0.234%
6 | COC(=O)C1CCN(C(=O)Cn2nc(C)nc2-c2ccccc2)CC1 | -7.76%
7 | CC(C)N1CCCC(CNC(=O)CN(C)S(=O)(=O)c2ccccc2)C1 (centres undefined) | -1.71%
8 | Cn1nccc1-c1cncc(C2CCCN(S(C)(=O)=O)C2)n1 (centres undefined) | 22.7%
9 | CN(C)S(=O)(=O)N1CC[C@]2(O)CCN(c3cc(C#N)ccn3)C[C@@H]2C1 | -3.03%
10 | Cc1ncc2c(n1)CN(Cc1nc(-c3ccco3)oc1C)CC2 | -38.3%
11 | CC(C)N(C)S(=O)(=O)c1ccc2c(c1)CCN(C(=O)c1cnccn1)C2 | 0.361%
12 | CN(CCc1ccccc1)Cc1c(C2CCNCC2)[nH]c2ncccc12 | 7.86%
13 | CC1CN(c2ncnc3c2cnn3C)CCN1c1nccs1 (centres undefined) | 11.2%
14 | O=C(NCCc1cccnc1)c1ccc2nccn2c1 | 0.0619%
15 | CNS(=O)(=O)CC(=O)N1CCC(c2cc3ccccc3[nH]2)CC1 | 16.4%
16 | Cc1cccc(CN2CCOCC2c2[nH]ncc2C)n1 (centres undefined) | 16.3%
17 | CN1CCN(CCOc2ccc(NC(=O)c3ccncc3)cc2)CC1 | 0.498%
18 | CC1CCCCN1C(=O)COc1nc(Cc2ccc(F)cc2)no1 (centres undefined) | 2.51%
19 | CCC[C@H]1CN(Cc2cc(C#N)n(C)c2C)C[C@@H]1NS(=O)(=O)CC | -157%
20 | O=C(COc1ccc(Cl)cc1)NCc1nncn1C1CC1 | -8.68%

Row | Compound | Percent Effect
21 | Cn1ncnc1NCc1ccc(Cl)cc1 | 7.15%
22 | COc1cccc(F)c1C(C)NC(=O)NCc1cnc(C)s1 (centres undefined) | 10.2%
23 | CCC(C#N)NC(=O)c1sccc1OC (centres undefined) | 2.49%
24 | Oc1cc(C2CCCN(Cc3cccs3)C2)nc(-c2ccccn2)n1 (centres undefined) | 16.9%
25 | O=S(=O)(NCc1ccnc(-n2ccnc2)c1)c1cncc(Cl)c1 | 0.0234%
26 | CC(CC(=O)c1ccccc1)NC(=O)c1ccon1 (centres undefined) | 8.5%
27 | Cc1cc(-c2cnc(N3CCSCC3)nc2C(C)C)on1 | 16%
28 | CCn1cc(S(=O)(=O)Nc2ccc3[nH]c(C4CCC4)nc3c2)cn1 | 2.5%
29 | CCc1cc(NC(CCO)c2ccc(OC)cc2)n2nccc2n1 (centres undefined) | 2.19%
30 | Cc1cc(CN2CCC(c3cc(Cc4ccccc4)n[nH]3)CC2)[nH]n1 | -6.49%
31 | Cc1cc(NC(=O)CN2CCN(C3CCCC3)C(=O)C2)nn1C | 8.93%
32 | CCC[C@@H]1CN(Cc2cnc(-c3cccs3)nc2)C[C@H]1C(=O)O | -8.24%
33 | Cc1oc(-c2ccco2)nc1CN1CCc2cncnc2C1 | -10.6%
34 | Cn1ccnc1-c1cn(CCc2nnc(N)s2)nn1 | -14.9%
35 | CC(=O)N1CCC(C(=O)N2CCC2c2nc(-c3ccc(C)s3)no2)CC1 (centres undefined) | 7.15%
36 | O=C(CCC(=O)N1CCNC(=O)C1c1cccc(F)c1)NC1CCCC1 (centres undefined) | -9.49%
37 | CC(C)c1nc(C2CCCN2CCN2CCCCC2)no1 (centres undefined) | -7.59%
38 | Fc1ccccc1CN1CCC[C@H](Cn2nnc(-c3cccs3)n2)C1 | 4.46%
39 | Cc1cc(N2CCCC(N(C)C)C2)n2nccc2n1 (centres undefined) | 1.81%
